Rows were chosen to be rich in hits. Some 2.4% of all compounds tested hit in one or more screens of this group.
HepG2 viability: kills HepG2 cells in TGF-b inhibitor counter-screen | HepG2 CAGA-GFP viability, ATP luminescence, 18 h | Potency, µM (titrated, usually from 46.1 µM), inactives show at the top dose activity change, negative = cytotoxicity, actives largely listed as cytotoxic | 410,000 tested, 0.76% active | AID 588856
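CellTiter-Glo luminescence gave cytotoxicity after 18 hours at 37 degrees C. The cells were HepG2 CAGA-GFP in 1% FBS DMEM, stimulated with 500 pg/mL TGF-beta after compound addition. %Activity was normalised to no-cell wells (complete cell-killing) and DMSO (no toxicity), and curves were fitted and classified.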
ATXN2 expr inh: reduces ATXN2 reporter expression in HEK-293 cells; HEK-293 ATXN2-luciferase reporter, luminescence, 24 h; 360,000 tested, 0.72% active; Potency, µM (doses to about 57 µM), inactives show at the top dose activity change, negative = inhibition, hits mostly inhibitors; further: on the % scale 0 is the no-effect control and ±100 the full control effect; nearly all actives have a fitted effect of over 55% in size
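ATXN2-luciferase reporter cells (luciferase flanked by upstream and downstream ATXN2 gene portions) were treated 24 h at 37 °C with compounds at up to 57 uM. SteadyGlo luminescence gave expression; GF-AFC fluorescence gave viability.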
Anesthetic bind: candidate novel general anesthetic via apoferritin binding; apoferritin/1-aminoanthracene competitive binding, fluorescence; Potency, µM (series often up to 77.5 µM), for inactives: at the top dose activity change, negative = displacement, most hits filed as inhibitors; 350,000 tested, 0.074% active; further: on the % scale 0 is the no-effect control and ±100 the full control effect; nearly all actives have a fitted effect of over 20% in size
Target sequence (P02791 2-175 limits assumed): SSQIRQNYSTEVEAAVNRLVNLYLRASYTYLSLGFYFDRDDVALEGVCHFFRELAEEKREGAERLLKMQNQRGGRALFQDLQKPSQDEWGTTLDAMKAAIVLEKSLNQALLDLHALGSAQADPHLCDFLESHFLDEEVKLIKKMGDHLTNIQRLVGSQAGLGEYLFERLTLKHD
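In PBS, apoferritin at 10 uM is loaded with 1-AMA from a 50% saturated solution. After 10 min of compound exposure at ambient temperature, reduced 535 nm fluorescence indicates probe displacement.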
TGFb inhibitor: inhibitors of TGF-b signaling | HepG2 CAGA-GFP TGF-b/SMAD3 reporter, GFP fluorescence, 18 h; TGF-beta stimulated, 500 pg/mL final | Potency, µM (doses to about 46.1 µM), for inactives: at the highest dose activity, negative = inhibition, most hits filed as inhibitors | 410,000 tested, 1.2% active; further: on the % scale 0 is the no-effect control and ±100 the full control effect; nearly all actives have a fitted effect of over 65% in size
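HEPG2 CAGA-GFP reporter cells (1000/well, DMEM with 1% FBS) received compounds, then recombinant TGF-beta at 500 pg/mL final for 18 hours at 37 degrees C. Per-cell GFP summed per well was normalised to unstimulated and stimulated DMSO controls before curve fitting.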
S2 tox: viability counter-screen for ATXN expression inhibitors. S2 cells (HEK-293 line with an ATXN2-luciferase reporter) viability, CellTiter-Fluor protease fluorescence, 24 h. Potency, µM (titrated, usually from 56.7 µM), usual class: cytotoxic. 400,000 tested, 0.49% active; further: nearly all actives have a fitted effect of over 40% in size
* = called active by the depositor; i = inactive; ? = inconclusive; · = not tested or not shown; [ ] = dose if it differs, or a comment. The call rests on the fitted dose curve; in most records, active means well fitted curve in the direction sought with a large enough effect; inconclusive means small, poorly fitted or top-dose-only effect, or another doubt; inactive means no such curve, though single readings can be large; an effect the other way counts as inactive or inconclusive. Potency means the concentration at half of the fitted maximal effect.

SMILES	HepG2 viability	ATXN2 expr inh	Anesthetic bind	TGFb inhibitor	S2 tox
COc1ccc(CC(N)c2csc(NC(=O)Nc3ccccc3Oc3ccccc3)n2)cc1 (stereo unspecified)	10µM*	?	·	?	·
CCCCCN1C(=O)c2cc(OC)ccc2[C@@]2(C(=O)OCC)Cc3cc(Cl)ccc3[C@@H]12	·	7.1µM*	·	·	8.9µM*
CCCN1[C@H](C(=O)OC)C[C@@H]2CC[C@@H](O)C[C@@H]21	·	·	-5%	·	·
CC1CC(C)CC(C)C(O)C(C#N)=CC=CCC(C2CCCC2C(=O)O)OC(=O)CC(O)C(C)C1 (stereo unspecified)	0%	0.75µM*	·	?	?
Cc1oc(-c2ccccc2Cl)nc1CN1C(=O)CN=C(c2ccccc2)c2ccccc21	-12%	-19%	-23%	16µM*	?
COC[C@H]([C@@H](O)[C@@H](O)C(=O)NCC[C@@H](C)c1nc(/C=C/C[C@H]2OC3(C[C@H](O)[C@H]2C)OC([C@@H](C[C@@H](O)[C@@H](C)[C@@H](O)[C@@H](C)/C=C(C)/C(C)=C/C=C/C(C)=C\C#N)OC)[C@@H](OP(=O)(O)O)C3(C)C)co1)N(C)C (stereo partly specified)	·	·	-4%	·	·
CCN1CCN(C(=O)Cc2ccc(Nc3ncc(F)c(Nc4ccc(C(=O)Nc5ccccc5Cl)cc4)n3)cc2)CC1	·	24µM*	·	·	·
CO/C1=C\C(C)=C\[C@@H](C)[C@@H](O)[C@@H](C)C/C(C)=C/C=C/[C@H](OC)[C@@H]([C@@H](C)[C@@H](O)[C@H](C)[C@@]2(O)C[C@@H](O)[C@H](C)C(C(C)C)O2)OC1=O (stereo partly specified)	·	·	-7%	·	·
COC1CCC(OC2CC(C3(C)CCC4(CC(O)C(C)C(C(C)/C=C(\C)C(=O)C(C)CC(C)C(=O)O)O4)O3)OC3(OC(C4OC(O)(CO)C(C)CC4C)CC3C)C2C)OC1C (stereo unspecified)	-5%	?	·	?	·
Cc1ccc(-n2c(/C=C\c3ccc(F)c(F)c3)nc3ccccc3c2=O)c(C)c1	-24%	·	-14%	-30%	·
CCOC(=O)[C@]12Cc3cc4ccccc4cc3[C@H]1N(Cc1ccccc1)C(=O)c1ccccc12	·	?	·	·	20µM*
C=C1C(=O)OC2CC3(C)OC3CCC(C)=CC(OC(C)=O)C12 (stereo unspecified)	-100%	?	·	18µM*	·
O=C(Nc1ccccc1)N(Cc1ccc2c(c1)OCO2)C1CCN(Cc2ccccc2)CC1	-34%	-4%	-9%	?	i
Oc1cc[c]([Hg][Cl])cc1	·	·	·	·	3.2µM*
C[n+]1c(-c2ccccc2)c2cc(N)ccc2c2ccc(N)cc21	-17%	7.1µM*	?	4.5µM*	16µM*
CCOC(=O)c1cnc(N2CC2)nc1N	-3%	16µM*	·	-8%	28µM*
CC(=O)OC1CC(OC2C(O)CC(OC3C(O)CC(OC4CCC5(C)C(CCC6C5CCC5(C)C(C7=CC(=O)OC7)C(O)CC65O)C4)OC3C)OC2C)OC(C)C1OC1OC(CO)C(O)C(O)C1O (stereo unspecified)	-67%	-80%	·	2µM*	i
NCC[C@H](NC(=O)[C@@H](N)CCCN=C(N)N[N+](=O)[O-])C(N)=O	·	·	0%	·	·
ClC1=C(Cl)C(Cl)(C2(Cl)C(Cl)=C(Cl)C(Cl)=C2Cl)C(Cl)=C1Cl	·	·	-8%	·	·
CCOC(=O)c1ccccc1C(=O)OCC	-7%	6%	·	40%	i
COc1cc(CC(C)N)cc(OC)c1OC (stereo unspecified)	·	9%[116 µM]	·	·	?
CN(C)c1ccc(CN2CCc3nc(N4CCN(c5ccccn5)CC4)ncc3C2)cc1	-32%	28µM*	40%	8.9µM*	?
CCOC(=O)[C@]12Cc3cc(OC)c(OC)cc3[C@H]1N(Cc1ccccc1)C(=O)c1ccccc12	-18%	-20%	·	-3%	i
O=[N+]([O-])c1ccc(Sc2nc3ccccc3o2)c([N+](=O)[O-])c1	13µM*	?	-16%	?	·
CCOC(=O)[C@]12Cc3cc(OC)ccc3[C@H]1N(Cc1ccccc1)C(=O)c1cc(OC)ccc12	·	2%	·	·	?
SMILES	HepG2 viability	ATXN2 expr inh	Anesthetic bind	TGFb inhibitor	S2 tox
Sc1ccccc1Cl	·	-4%	·	·	i
COc1ccc(C[C@@H]2NC[C@H](O)[C@@H]2OC(C)=O)cc1	·	·	2%[29.3 µM]	·	·
COc1cccc(CN(C)C[C@@H]2OCc3ccccc3-c3c(n(C)c4ccccc34)C(=O)N([C@@H](C)CO)C[C@H]2C)c1	20µM*	?	·	?	28µM*
CN(Cc1cccc(-c2ccncc2)c1)C(=O)Oc1ccc([N+](=O)[O-])cc1	·	25µM*	·	·	32µM*
O=S(=O)(c1ccc(O)cc1)c1ccc(O)cc1	-27%	4%	4%	6%	i
O=C1CCC[C@@H]2[C@H]3CCCN4CCC[C@@H](CN12)[C@@H]34	·	-1%	·	·	·
CCOC(=O)[C@]12Cc3cc(OC)ccc3[C@H]1N(C)C(=O)c1ccccc12	·	16%	·	·	i
CC(=Cc1csc(C)n1)[C@@H]1C[C@H]2O[C@@H]2CCC[C@H](C)[C@@H](O)[C@@H](C)C(=O)C(C)(C)[C@@H](O)CC(=O)O1	·	-22%	·	·	·
Cc1cccc(C)c1NC(=O)c1cccn(Cc2ccc3c(c2)OC(F)(F)O3)c1=O	11µM*	-25%	-8%	-23%	i
CC1OC(OC2C(O)CC(OC3C(O)CC(OC4CCC5(C)C(CCC6C5CCC5(C)C(C7=CC(=O)OC7)C(O)CC65O)C4)OC3C)OC2C)CC(O)C1O (stereo unspecified)	-44%	0.32µM*	·	?	?
NS(=O)(=O)c1ccc(-c2ccc(C=C3C(=O)NC(=O)NC3=O)o2)cc1	-19%	-2%	?	3%	i
C=CCn1c(O)c(C(C)=NCc2cc(OC)cc(OC)c2)c(=O)[nH]c1=O	7.1µM*	?	-22%	-10%	i
COC(=O)C[C@]1(C(=O)OC)CN(C#N)N(c2ccc(Cl)cc2)C12c1ccccc1-c1ccccc12	-106%	4µM*	-3%	4µM*	5.6µM*
O=P1(Oc2ccccc2)CC=CC(COC(c2ccccc2)(c2ccccc2)c2ccccc2)O1 (stereo unspecified)	-19%	·	74%	16µM*	·
C=CCn1c(O)c(C(C)=NCc2cccnc2)c(=O)[nH]c1=O	-4%	7%	2%	-1%	i
C[C@]12CC[C@H]3[C@@H](CCC4=CC(=O)CC[C@@]43C)[C@H]1CC[C@H]2OC(=O)CCC1CCCC1	·	-4%	·	·	·
O=P1(Oc2ccccc2)C[C@@H](O)[C@@H](O)[C@H](COCc2ccccc2)O1 (stereo partly specified)	3%	3%	0%	5%	i
